Data on seven compounds can be found in PubChem BioAssay (NCI).

Common to all, as to assay: NCI-60 one-dose screen, 48 h (100 = growth as untreated, 0 = no growth, -100 = all killed)
Common to all, as to conditions: 10 µM unless noted

The subject of test [1] is DU-145 prostate.
The test system of test [2] is K-562 leukemia.
Test [3] concerns MALME-3M melanoma.
Test [4] deals with MDA-MB-231 breast.
Test [5] concerns RXF 393 renal.
Test [6] relates to SF-268 CNS.
The subject of test [7] is SF-295 CNS.
Test [8] has as its system SF-539 CNS.
For test [9], the system named is UACC-257 melanoma.
Test [10] concerns M14 melanoma.
In test [11] the test system is HCT-15 colon.
Test [12] deals with HT29 colon.
Test [13] concerns SNB-75 CNS.
The test system of test [14] is SNB-19 CNS.
Test [15] relates to U251 CNS.
Test [16] concerns PC-3 prostate.
Test [17] relates to SK-MEL-5 melanoma.
Test [18] concerns UACC-62 melanoma.
Test [19] has as its system LOX IMVI melanoma.
Test [20] has as its system SK-MEL-28 melanoma.

The structures appear in SMILES notation. About 83,000 compounds went through this panel and 20% of them were active in at least one assay; those are over-represented in the sample as a whole.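 Single-concentration screen, 48 h exposure, 96-well plates. Endpoint: percent growth. Below 10 = active.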 Values without a mark were called inactive. Active and inactive are the calls of the source.

Turning to `Cn1c(=O)c2nc(/C=C/c3ccccc3)c(=O)[nH]c2n(C)c1=S`, the growth is 113% in [1]; 105% in [2]; 105% in test [3]; 105% in [4]; 118% in test [5]; 105% in [6]. Also, the growth was 99.8% in test [7]; 104% in test [8]; 112% in [9]; 103% in [10]; 102% in [11]; 109% in test [12]. Further, the growth in test [13] is 105%; in test [14] it was 105%; in [15], 108%; in test [16] it was 102%; in [17], 102%; in [18], 92.4%. In addition, the growth was 101% in [19] and 111% in test [20].

In the case of `C=C(C)[C@@H]1CC[C@]2(C(=O)N3CCOCC3)CC[C@]3(C)[C@H](CC[C@@H]4[C@@]5(C)C/C(=C/c6ccncc6)C(=O)C(C)(C)[C@@H]5CC[C@]43C)[C@@H]12`, the growth is 77.9% in [1]; 38.6% in test [2]; 77.5% in [3]; 78.6% in test [4]; 52.3% in [5]; 66.3% in [6]. Further, the growth in test [7] was 85.9%; in test [8] it was 78.5%; in test [9], 53.7%; in [10], 75%; in test [11], 42.6%; in test [12], 33.8%. The growth was 78.5% in [13]; 76.9% in test [14]; 55.7% in test [15]; 25.2% in test [16]; 60.6% in [17]; 43.1% in test [18]. For the same compound, the growth in test [19] is 60%; in test [20], 74%.

With `NC(=O)CSc1oc(-c2ccccc2)nc1S(=O)(=O)c1ccc(Br)cc1`, the growth was 85.6% in test [1]; 91.7% in [2]; 59.4% in test [3]; 52.7% in [4]; 46.5% in test [5]; 72.6% in test [6]. Further, the growth was 80.7% in test [7]; 45.7% in test [8]; 84.7% in test [9]; 83.5% in [10]; 90.6% in test [11]; 50.2% in [12]. Also, the growth in test [13] is 9.67% (active); in [14], 83%; in test [15] it was 54.6%; in [16], 77.9%; in test [17] it was 55.7%; in test [18] it was 49.5%. The growth in [19] was 94.3%; in test [20] it was 87.7%.

As for `C=CC(=O)N1CCN(c2cccc(Oc3nccc(Nc4nnc(-c5ccc(Br)cc5)s4)n3)c2)CC1`, the growth in [1] was 78.5%; in [2], 22.2%; in test [3] it was 65.2%; in [4], 75.2%; in test [5], 74.7%; in test [6] it was 74.8%. The growth in test [7] was 55.8%; in [8] it was 72.7%; in [9] it was 80.6%; in [10], 44.9%; in test [11] it was 40.3%; in test [12], 53.1%. Moreover, the growth in [13] was 69.3%; in test [14], 57.3%; in test [15] it was 56.8%; in test [16] it was 61.1%; in test [17], 42.7%; in test [18], 37%. The growth in [19] is 59%; in test [20], 67.1%.

On to `COC(=O)c1c2c(c(C)[n+]([O-])c1C)C(=O)C(NCc1cccc(OC)c1)=CC2=O`, for which the growth in [1] is 54.8%; in test [2], 13.7%; in test [3], -89.9% (active); in test [4], 5.97% (active); in test [5] it was 38.7%; in test [6] it was 36.8%. Also, the growth was 69.9% in test [7]; 11.4% in test [8]; -25.5% (active) in [9]; 12.9% in test [10]; 11.9% in [11]; 11.4% in [12]. Further, the growth is 132% in test [13]; 19.2% in [14]; -1.83% (active) in test [15]; 6.62% (active) in test [16]; -54.8% (active) in [17]; -13.3% (active) in test [18]. The growth in test [19] is 22%; in test [20] it was 86.6%.

For `O=C(Nc1nc2cc(C(=O)N3CCN(C(c4ccccc4)c4ccccc4)CC3)ccc2o1)c1ccc(NC2CCCCC2)c([N+](=O)[O-])c1`, the growth in test [1] was 61.9%; in test [2], 47%; in [3] it was 68.7%; in [4] it was 75%; in [5], 74.9%; in test [6], 58.2%. The growth in test [7] was 42.1%; in test [8], 59.9%; in test [9], 62.2%; in [10], 58.2%; in test [11] it was 35.1%; in test [12], 62.2%. In addition, the growth in test [13] is 71.7%; in test [14], 48.3%; in test [15], 32.5%; in [16], 53.9%; in [17], 49.7%; in test [18], 45.8%. Besides, the growth was 45.5% in test [19] and 66.5% in test [20].

Turning to `CCOC(=O)C1=C(c2ccccc2)N=C2SC=C(c3ccc(Cl)cc3)N2C1c1ccc(Cl)cc1` (stereo not given), the growth was 87.7% in [1]; 73.8% in test [2]; 87.2% in test [3]; 74.2% in test [4]; 72% in test [5]; 78.8% in test [6]. Also, the growth in test [7] was 88.9%; in [8], 92.8%; in test [9], 64.9%; in test [10], 82.8%; in test [11] it was 77.6%; in test [12] it was 83%. In addition, the growth was 84.7% in [13]; 82.8% in [14]; 80.9% in test [15]; 41.3% in [16]; 54.7% in test [17]; 66.4% in test [18]. For the same compound, the growth is 88.3% in test [19] and 95.8% in test [20].
